Assay outcomes as filed in PubChem BioAssay.
SmPrx2 inh = Schistosoma Mansoni Peroxiredoxins (Prx2); Schistosoma mansoni peroxiredoxin 2 (Prx2); 0.07% of 65,000 active; S. mansoni Prx2 activity coupled to TGR/GSH (TGR is thioredoxin glutathione reductase), NADPH fluorescence loss, qHTS; Potency, µM
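Coupled assay in which S. mansoni TGR passes NADPH reducing equivalents via glutathione to Prx2, which reduces H2O2. Compounds were preincubated 15 min at room temperature with 25 nM TGR/50 nM Prx2 mix. Kinetic NADPH fluorescence loss (ex 365/em 450 nm) was monitored.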
AmpC det inh = Promiscuous and Specific Inhibitors of AmpC Beta-Lactamase (assay with detergent). Potency, µM (titrated, usually from 28.7 µM), for inactives: at the highest dose activity change, negative = inhibition. AID 584, 2007. purified AmpC, nitrocefin hydrolysis with detergent. P00811. 0.09% of 71,000 active; active means well fitted curve in the direction sought with a large enough effect; inconclusive means small, poorly fitted or top-dose-only effect; further: on the % scale 0 is the no-effect control and ±100 the full control effect
Target sequence (P00811 whole entry, looked up): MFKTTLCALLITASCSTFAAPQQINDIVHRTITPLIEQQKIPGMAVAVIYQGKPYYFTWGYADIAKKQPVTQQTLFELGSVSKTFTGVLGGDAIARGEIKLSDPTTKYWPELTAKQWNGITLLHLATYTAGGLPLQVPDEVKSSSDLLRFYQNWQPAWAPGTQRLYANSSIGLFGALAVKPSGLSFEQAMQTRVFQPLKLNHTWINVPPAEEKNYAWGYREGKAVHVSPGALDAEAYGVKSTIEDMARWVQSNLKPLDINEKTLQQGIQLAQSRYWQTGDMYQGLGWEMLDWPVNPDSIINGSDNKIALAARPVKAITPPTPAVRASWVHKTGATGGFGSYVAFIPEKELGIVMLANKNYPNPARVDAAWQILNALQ
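E. coli AmpC (5.3 nM) in 20 mM phosphate pH 7.0 with 0.01% Triton X-100, preincubated 15 min RT with compound; nitrocefin (2 uL of 800 uM stock) hydrolysis followed by 480 nm absorbance every 20 s over 4 min.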
Anthrax LT inh = qHTS Assay for Anthrax Lethal Toxin Internalization; Cells, anthrax lethal toxin internalization, FRET ratio (460/530); AID 912, 2007; 0.67% of 70,000 active; Potency, µM (doses to about 40 µM), without a hit: at the top dose activity change, negative = inhibition, usual class: inhibitors; further: on the % scale 0 is the no-effect control and ±100 the full control effect; nearly all actives have a fitted effect of over 50% in size
AmpC nodet inh = Promiscuous and Specific Inhibitors of AmpC Beta-Lactamase (assay without detergent). AmpC nitrocefin hydrolysis, absorbance 480 nm, no detergent. Potency, µM (series often up to 28.7 µM), for inactives: top-dose activity change, negative = inhibition. 1.8% of 71,000 active. AID 585, 2007; further: % of control where 0% means no effect
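AmpC in 20 mM phosphate buffer pH 7.0 was preincubated 15 min at room temperature with compounds. Nitrocefin (800 uM stock) was then added and hydrolysis followed at 480 nm every 20 s for 4 min.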
* hit, by the source's call; ? = inconclusive; . = no result given; ! = not confirmed by another sample; [ ] = dose if it differs, or a comment. Hits are enriched below; roughly 2.6% of the tested compounds scored in any of these assays. Unless noted, the call rests on the fitted dose curve. Potency means the concentration at half of the fitted maximal effect.

SMILES	SmPrx2 inh	AmpC det inh	Anthrax LT inh	AmpC nodet inh
CC(C)COC(=O)c1ccccc1C(=O)OCC(C)C	.	1%	?	-3%
O=C(O)Cn1c(=O)oc2cc(S(=O)(=O)NC3CCCCC3)ccc21	>57	11%	-3%	2.5µM*[single pt active]
Cc1noc(NS(=O)(=O)c2ccc(NC(=O)CCn3c(=O)oc4ccccc43)cc2)c1C	?	9%	-9%	-2%
Cc1c(C)c2cc(Cl)c(O)c(CN(C)C)c2oc1=O	.	0%	11%	-1%
COc1ccc(C2CC(c3ccc(F)cc3)Nc3nc(N)nn32)cc1 (stereo not drawn)	>57	14%	?	4µM*[single pt active]
C=CCN1CC[C@]23c4c5ccc(O)c4O[C@@H]2C(=O)CC[C@@]3(O)[C@H]1C5	>57	-2%	4%	6%
CC(C)(C)c1cc(/C=C(\C#N)C(N)=S)cc(C(C)(C)C)c1O	>57	-1%	7.9µM*	-1%
COC(=O)N1CCN(C(=O)Cc2ccc(Cl)c(Cl)c2)[C@H](CN2CCCC2)C1	14*!	1%	?	36%
S=C([S-])NCCNC(=S)[S-].[Zn+2]	.	2%	?	-14%
Cn1cccc1C(=O)N1CCC2(CCCN(c3cccc(-c4ccccc4)c3)C2)CC1	>57	-2%	?	60%
CCOC(=O)N1CCN(C(=O)c2cccc(NC3=NC4CS(=O)(=O)CC4S3)c2)CC1 (stereo not drawn)	>57	-3%	0%	-3%
O=C(Nc1ccc2oc(-c3ccccc3F)nc2c1)c1ccc2c(c1)OCCO2	>57	-3%	10µM*	34%
CCOC(=O)N1CCN(c2c(NCCCN(CC)c3cccc(C)c3)c(=O)c2=O)CC1	>57	-3%	1%	84%
O=C1c2ccccc2S(=O)(=O)N1CC(O)COc1ccc(Br)cc1 (stereo not drawn)	.	6%	-25%	13%
Cc1cccc(NS(=O)(=O)c2cc(C(=O)OCC(=O)Nc3cc(C)on3)ccc2C)c1	>57	0%	-24%	?
O=C1c2ccccc2C(Nc2ccc(S(=O)(=O)N3CCOCC3)cc2)N1c1cccnc1 (stereo not drawn)	>57	10%	?	4µM*[single pt active]
Cc1ccc2oc(=O)c3cc(C(=O)NCc4ccco4)sc3c2c1	>57	10%	?	4µM*[single pt active]
O=C1CCc2cc(S(=O)(=O)N3CCCC3C(=O)N3CCN(c4ccccc4)CC3)ccc2N1 (stereo not drawn)	>57	27%	-4%	4µM*[single pt active]
CN(Cc1ccccc1)C(=O)CCC(=O)N(C)Cc1ccccc1	.	-1%	-1%	39%
COCC(=O)N1CCC[C@@]2(CCN(c3ccccn3)C2)C1	>57	-2%	-9%	10%
N#Cc1sc2nc(-c3ccccc3)cc(-c3ccco3)c2c1N	>57	-1%	?	6.3µM*
O=C1[C@H]2[C@H]3[C@H](O)[C@H](O)C/C(=N/OC[C@@H](O)COCc4ccco4)[C@@H]3CC[C@@H]2C(=O)N1C1CCCCC1	.	.	-3%[8 µM]	.
Cc1cc(C)nc(NS(=O)(=O)c2ccc(NC(=O)Cn3c(=O)oc4ccccc43)cc2)n1	>57	14%	-4%	4µM*[single pt active]
Oc1c(Cl)c(Cl)cc(Cl)c1Cl	.	7%	-5%	-18%
Cl.Cl.Cl.Cl.Cl.Cl.N.N.N.N.NNNNN.NNNNN.O.O.[Ru].[Ru].[Ru]	>57	-7%	-6%	5µM*
SMILES	SmPrx2 inh	AmpC det inh	Anthrax LT inh	AmpC nodet inh
Cc1noc(C)c1S(=O)(=O)N(CC(=O)Nc1ccc2c(c1)OCO2)c1ccc(C(C)C)cc1	>57	4%	?	-1%
CCCSc1nc(C)c(-c2csc(C(C#N)=C3CCCC3)n2)cc1C#N	>57	0%	-12%	13µM*
CO[C@@H]([CH2][Hg])CN1C(=O)c2ccccc2S1(=O)=O.Cn1c(=O)c2nc[nH]c2n(C)c1=O	1.3*	-3%[5.75 µM]	?	-15%[5.75 µM]
NC(=O)CN1C[C@@H](O)CC1=O	>57	-4%	2%	18%
COc1cccc(C2CC(=O)N3CN(c4ccccc4F)CSC3=C2C#N)c1 (stereo not drawn)	>57	8%	?	4µM*[single pt active]
CNC(=O)[C@H]1O[C@H](n2cnc3c(NCc4cccc(I)c4)ncnc32)[C@@H](O)[C@@H]1O	>57	2%	?	93%
O=C(NCc1ccc(F)cc1)c1cc2n(n1)C(C(F)(F)F)CC(C1CC1)N2 (stereo not drawn)	>57	11%	-3%	4µM*[single pt active]
O=C(CN1CC(c2ccccc2)CC1=O)Nc1ccc2c(c1)OCO2 (stereo not drawn)	>57	9%	-3%	17%
COCC(=O)N1CCC2(CC1)CCN(c1ccncc1)CC2	>57	0%	-4%	-4%
Oc1cccc(Nc2nc(NCC3CCCO3)c3ccccc3n2)c1 (stereo not drawn)	>57	-1%	-22%	10µM*
CC1CCN(S(=O)(=O)c2ccc3c(c2)oc(=O)n3CC(=O)NCc2ccc3c(c2)OCO3)CC1	>57	4%	?	4µM*
N[C@@H](Cc1cc(O)c(O)cc1O)C(=O)O	>57	-26%	-9%	5µM*
COc1cccc(OCc2nc3ccccc3[nH]2)c1	>57	12%	-22%	4µM*[single pt active]
O=C(Nc1nnc(C2CC2)s1)c1cccc(S(=O)(=O)N2CCc3ccccc32)c1	>57	-2%	1%	10µM*
CCOC(=O)N1CCN(c2c(NCc3ccccn3)c(=O)c2=O)CC1	>57	15%	-14%	4µM*[single pt active]
Cc1nc2cc(-c3cccc(F)c3)nn2c(C)c1CCC(=O)N1CCN(c2ccccn2)CC1	>57	10%	-16%	4µM*[single pt active]
C[C@@]12Cc3cnc(-c4ccccc4)nc3C[C@@H]1CC[C@@H]1[C@H]3CC[C@@](C)(O)[C@]3(C)CC[C@@H]12	>57	-4%[5.75 µM]	-26%[8 µM]	11%[5.75 µM]
O=CCCCC=O	.	8%	?	-12%
COc1cccc(C2NC(C(=O)O)CCC2C)c1 (stereo not drawn)	.	.	-16%[8 µM]	.
CCOC(=O)C1CCCN(c2c(Nc3cccc(C)c3)c(=O)c2=O)C1 (stereo not drawn)	.	12%	1%	4µM*[single pt active]
CCC(C)NC(=O)CS(=O)Cc1nc(-c2cccc(OC)c2)oc1C (stereo not drawn)	>57	12%	-5%	4µM*[single pt active]
